From PubChem BioAssay (NCATS)
“And” between values parts separate entries of the source, which are not always exact repeats. Equal values may be shown once. Inconclusive results are not listed. Unmarked numbers belong to inactive results. Calls come from the whole dose curve; as a rule, active = well fitted activation curve with a large enough effect; inconclusive = small, poorly fitted or top-dose-only effect; inactive = no such curve, though single readings can be large or run the other way.

Each molecule was assayed against Cellular tumor antigen p53 (Homo sapiens) (UniProt P04637) (assay: Primary qHTS for small molecule compounds that upregulate eGFP-tagged delta133p53alpha (in N-terminal) cells. (AID 2060322;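 note: series mostly up to about 56 µM; 0% = DMSO vehicle and 100% = reference activator; nearly all actives have a fitted effect of over 75% in size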)). Conditions: NCI-H358 eGFP-delta133p53alpha fluorescence, 24 h; activation: stronger effect = higher value.
Chain of Cellular tumor antigen p53 (Homo sapiens) (P04637 whole entry, looked up): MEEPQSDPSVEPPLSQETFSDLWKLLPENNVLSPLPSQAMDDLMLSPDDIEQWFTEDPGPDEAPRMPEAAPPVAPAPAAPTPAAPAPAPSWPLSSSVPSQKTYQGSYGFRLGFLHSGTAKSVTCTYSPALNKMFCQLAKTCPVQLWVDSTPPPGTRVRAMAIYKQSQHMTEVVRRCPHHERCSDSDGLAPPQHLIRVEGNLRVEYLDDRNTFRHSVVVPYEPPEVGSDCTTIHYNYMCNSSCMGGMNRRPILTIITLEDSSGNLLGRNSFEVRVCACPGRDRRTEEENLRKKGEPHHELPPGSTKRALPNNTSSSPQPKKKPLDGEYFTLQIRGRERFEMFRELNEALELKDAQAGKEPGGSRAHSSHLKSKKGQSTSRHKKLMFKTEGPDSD
Outline: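 NCI-H358 cells pre-induced 24 h with 10 ng/ml doxycycline to express N-terminal eGFP-delta133p53alpha, then dosed 24 h at 37C without doxycycline; fixed, Hoechst-stained, GFP intensity by laser scanning cytometry, normalized to DMSO (0%) and 57.5 uM 5-azacytidine (100%).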

| Structure (SMILES) | activation |
| --- | --- |
| NCCc1c[nH]c2ccc(O)cc12 | -1.52% |
| CCNC(=O)[C@H]1O[C@@H](n2cnc3c(N)ncnc32)[C@H](O)[C@@H]1O | 1.33% |
| C[C@]12N[C@H](Cc3ccccc31)c1ccccc12 | -0.686% |
| Oc1ccc2c3c1O[C@H]1c4[nH]c5ccccc5c4C[C@@]4(O)C(C2)N(CC2CC2)CCC314 (some centres undefined) | -38.9% |
| CN(N=O)c1cc(O)ccc1O | -33.2% |
| CC(O)(CS(=O)(=O)c1ccc(F)cc1)C(=O)Nc1ccc(C#N)c(C(F)(F)F)c1 (centres undefined) | -7.17% and -30.6% and 1.43% |
| C[N+]1(C)C2CCC1CC(OC(=O)C(CO)c1ccccc1)C2 (centres undefined) | -2.46% and -16.7% |
| C[N+](C)(C)CCOC(=O)CBr | -13.1% |
| OC1CCCCC1N1CCC(c2ccccc2)CC1 (centres undefined) | -21.4% |
| CC(C)(C)c1cc(C=C(C#N)C#N)cc(C(C)(C)C)c1O | 6.66% |
| COc1ccc(OC)c(C(O)C(C)N)c1 (centres undefined) | 15.6% |
| CC1(C(=O)O)C2CCC(O2)C1(C)C(=O)O (centres undefined) | -33.6% |
| CS(=N)(=O)CC[C@H](N)C(=O)O (some centres undefined) | -13.1% |
| CCS(=O)(=O)Nc1cccc(C(=C2CCCCC2)c2cnc[nH]2)c1 | -47% |
| CN[C@@H]1C[C@@H](c2ccc(Cl)c(Cl)c2)c2ccccc21 | -33.4% |
| NCC(CP(=O)(O)O)c1ccc(Cl)cc1 (centres undefined) | -1.72% |
| NC(=O)CI | 22% |
| C[N+]1(C)CCc2cc3c(cc2[C@H]1[C@@H]1OC(=O)c2c1ccc1c2OCO1)OCO3 | -3.8% |
| CC(=O)NBr | -8.24% |
| Clc1cc(I)cc(Cl)c1NC1=NCCN1 | -24.7% |

| Structure (SMILES) | activation |
| --- | --- |
| C[N+]1(C)CCOC(O)(c2ccc(-c3ccc(C4(O)C[N+](C)(C)CCO4)cc3)cc2)C1 (centres undefined) | 14.5% |
| Cc1cccc(C)c1NC(=O)CN1CCCC1=O | -17.7% and -15.1% and -5.58% |
| CC(C)(C)c1o[nH]c(=O)c1CC(N)C(=O)O (centres undefined) | -13.9% |
| COC[C@H]1OC(=O)c2coc3c2[C@@]1(C)C1=C(C3=O)C2CCC(=O)[C@@]2(C)C[C@H]1OC(C)=O (some centres undefined) | -11.7% |
| CC(C)(C)OC(=O)NC1[C@H]2CNC[C@@H]12 (some centres undefined) | -12.9% |
| Cc1[nH]c2ccc(O)cc2c1CCN | -25.5% |
| c1ccc2c(c1)OCC(C1=NCCN1)O2 (centres undefined) | -26.9% |
| CC(N)Cc1c[nH]c2ccc(OCc3cccs3)cc12 (centres undefined) | -31.9% |
| CCCN(CCC)C1CCc2ccc(O)cc2C1 (centres undefined) | -10.8% |
| CNCCc1c[nH]c2ccc(O)cc12 | -26.4% |
| CN1CCC(c2c[nH]c3ccc(O)cc23)CC1 | -20.9% |
| Nc1ccncc1 | -16.4% and 3.84% |
| C[C@@H]1O[C@@H](O[C@H]2C[C@@H](O)[C@]3(CO)[C@@H]4C(CC[C@]3(O)C2)[C@@]2(O)CC[C@H]([C@@H]3COC(=O)C3)[C@@]2(C)C[C@H]4O)[C@H](O)[C@H](O)[C@H]1O (some centres undefined) | -50% |
| Cc1o[nH]c(=O)c1CC(N)C(=O)O (centres undefined) | 16.8% |
| CCCN1CCc2cccc3c2[C@H]1Cc1ccc(O)c(O)c1-3 | -13.3% |
| NC(=O)c1cc(N2CC2)c([N+](=O)[O-])cc1[N+](=O)[O-] | -14.9% |
| NC(C(=O)O)c1cc(=O)[nH]o1 (centres undefined) | -10.1% |
| CC(=O)[C@H]1CC[C@H]2[C@@H]3CC[C@H]4C[C@H](O)CC[C@]4(C)[C@H]3C(=O)C[C@]12C | -36.8% and -33% |
| NCCc1ccc(S(=O)(=O)F)cc1 | -21.4% |
